Assay outcomes deposited in PubChem BioAssay by National Center for Advancing Translational Sciences (NCATS).
Sampled rows, rich in hits. Any-hit rate of the full collection: about 8.8%.
HT1080 IDH1KD tx: kills HT-1080 cells with IDH1 knockdown; HT-1080 IDH1 knockdown viability, ATP luminescence, 48 h; Potency, µM (doses to about 46.1 µM), for inactives: at the top dose activity, negative = toxicity, most hits filed as cytotoxic; 2% of 360,000 active;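 further: potency means the concentration at half of the fitted maximal effect; 0% = DMSO wells and -100% = cell-free medium wells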
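IDH1KD HT-1080 cells, 750/well, RPMI + 5% FBS; compound pinned after 2 h settling; 48 h, 37 °C; CellTiter-Glo luminescence; % activity normalised to DMSO and no-cell wells; curves fitted, classed by r2 and efficacy.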
KB-3-1 tox: KB-3-1 parental cell cytotoxicity | KB-3-1 viability, CellTiter-Glo ATP luminescence, 72 h | 1.4% of 400,000 active | Potency, µM (highest dose often 46.1 µM), most hits filed as cytotoxic | AID 1347075; further: potency means the concentration at half of the fitted maximal effect; nearly all actives have a fitted effect of over 60% in size
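Here the drug-naive KB-3-1 line serves as comparator for MDR sub-line selectivity; cells received compound titrations, 72 h at 37 °C, then CellTiter-Glo readout.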
IL1B secr inh: blocks inflammasome-driven IL-1 beta release; activity change, % at 57.5 µM; 4.7% of 360,000 active; THP-1 LPS/ATP IL-1B secretion, AlphaLISA, 16 h; active compounds read low; in the data active means activity change below about -50%; inconclusive means mostly about -30% to -49%
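THP-1 cells pretreated 1 hr with compounds (up to 57.5 uM final), then stimulated with LPS (250 ng/mL final) plus ATP (1.25 mM final); secreted IL-1B measured by AlphaLISA after 16 hr, decreased signal indicating inhibition.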
HT1080NT lethal: kills 2HG-producing HT-1080-NT fibrosarcoma cells; HT-1080-NT fibrosarcoma viability, CellTiter-Glo ATP luminescence, 48 h; Potency, µM (titrated, usually from 46.1 µM), without a hit: at the highest dose activity, negative = less viability, usual class: cytotoxic; 1.6% of 360,000 active; AID 686970;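 further: NT is the 2HG producing partner of a matched IDH1 knockdown line; potency means the concentration at half of the fitted maximal effect; 0% = DMSO-treated cells and -100% = media-only wells without cells; nearly all actives have a fitted effect of over 55% in size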
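A 48-hour cytotoxicity screen used HT-1080-NT cells plated 2 hours before compound delivery. ATP-based CellTiter-Glo luminescence measured viability, normalized to DMSO and no-cell controls.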
KB-V1 MDR tox: KB-V1 MDR subline cytotoxicity. KB-V1 MDR cells viability, CellTiter-Glo, 72 h. Potency, µM (top dose mostly 46.1 µM), usual class: cytotoxic. 3.4% of 400,000 active. AID 1347076; further: potency means the concentration at half of the fitted maximal effect; nearly all actives have a fitted effect of over 60% in size
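KB-V1 cells (P-gp-expressing MDR subline of KB-3-1) in phenol-red-free DMEM with 10% FBS were exposed to library compounds over a concentration series for 72 h at 37 degrees C. Viability read by CellTiter-Glo luminescence; concentration-effect curves fitted after normalization.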
Starred values were filed as active, the others as inactive; i = inactive; ? = inconclusive; . = not tested or not shown. Unless noted, the call rests on the fitted dose curve; in most records, active means well fitted curve in the direction sought with a large enough effect; inconclusive means small, poorly fitted or top-dose-only effect, or another doubt; inactive means no such curve, though single readings can be large; an effect the other way counts as inactive or inconclusive. Unless noted, on the % scale 0 is the no-effect control and ±100 the full control effect.

SMILES	HT1080 IDH1KD tx	KB-3-1 tox	IL1B secr inh	HT1080NT lethal	KB-V1 MDR tox
c1ccc(Cn2nnc(CNc3ccccc3)c2-c2c(CNc3ccccc3)nnn2Cc2ccccc2)cc1	-15%	i	-15	-4%	i
Clc1ccc(-c2nnc3n2-c2ccccc2SC3)cc1	-7%	i	9	-4%	i
CN1CC=C2C(C#N)=C(N)C(C#N)(C#N)C(CCc3ccccc3)C2C1 (configuration not stated)	-9%	i	7	-11%	18µM*
CCCOc1ccc(CN(C(=O)c2cccc(OC)c2)C2CCS(=O)(=O)C2)cc1 (configuration not stated)	6%	i	-6	3%	i
OC(c1ccc(F)c(F)c1)c1nc(-c2ccc(F)c(Cl)c2)cs1 (configuration not stated)	?	i	-12	-25%	i
CCS(=O)(=O)CCSC1OC(COC(C)=O)C(OC(C)=O)C(OC(C)=O)C1OC(C)=O (configuration not stated)	28%	i	10	26%	i
CCn1c(-c2ccc(N)cc2)nc2ccccc21	2%	?	-2	1%	i
CN(c1nc(-c2ccc(Br)cc2)cs1)C1CCS(=O)(=O)C1 (configuration not stated)	2%	i	-77*	-1%	i
COc1ccc(/C(C)=N/Nc2ncc(Cl)cc2Cl)c(O)c1	?	i	-18	4.6µM*	?
O=C(NCC(c1ccco1)N1CCN(c2ccccc2F)CC1)c1ccc2c(c1)OCO2 (configuration not stated)	?	?	1	-19%	?
CCCCn1c(/N=C/c2ccccc2NS(=O)(=O)c2ccc(C)cc2)nc2ccccc21	-24%	i	-7	-19%	?
COc1ccc(C(=O)/C=C/c2ccc(N3CCCCC3)c([N+](=O)[O-])c2)c(OC)c1	?	i	?	-21%	?
Cc1ccc(S(=O)(=O)N2C[C@H]3C(=O)C[C@@H](c4cccs4)N(S(=O)(=O)c4ccc(C)cc4)[C@H]3C[C@H]2c2ccccc2)cc1	14%	i	-58*	18%	i
CSc1nc(Cl)cc(Nc2ccc(O)cc2)n1	13µM*	i	16	16µM*	i
CC(C)C[C@H]1CN([C@@H](Cc2ccccc2)CN2CCC[C@H]2CN2C(=O)C(=O)NC[C@@H]2Cc2ccc(O)cc2)C(=O)C(=O)N1CC1CCCCC1	?	?	-94*	?	i
O=C(NCc1ccc(Cl)cc1)C1CCCN1C(=O)Nc1ccc(F)cc1 (configuration not stated)	-12%	i	-8	-4%	i
CC(=O)Nc1cccc(-c2csc(Nc3cc(C)ccn3)n2)c1	-14%	i	-96*	?	23µM*
CCOC(=O)c1cnc2c(C)cc(C)cc2c1NCCCN1CCOCC1	-7%	i	-71*	-5%	?
Fc1ccc(-c2[nH]ncc2CN2CCN(c3ccc(F)cc3)CC2)cc1	?	i	.	-8%	?
Cc1ccc(NS(=O)(=O)c2ccc(NC(=O)c3ccccc3C(=O)O)cc2)c(C)c1	1%	i	-67*	?	i
O=C(NC(=S)Nc1cccc(S(=O)(=O)NC2=NCCC2)c1)c1cc(-c2ccco2)nc2ccccc12	1.6µM*	6.5µM*	46	9.2µM*	i
CS(=O)(=O)c1ncc(Cl)c(C(=O)Nc2ccc(OC(F)F)cc2)n1	13µM*	?	-99*	?	?
CN(C)S(=O)(=O)c1ccc(-c2csc(N/N=C/c3ccco3)n2)cc1	-13%	?	-94*	-23%	?
O=C(Nc1cc(C(F)(F)F)ccc1Cl)C(NCc1ccccc1)c1ccccc1 (configuration not stated)	0%	i	7	-1%	21µM*
c1ccc(CCn2c3ccccc3c3nnc(SCc4ccc5nonc5c4)nc32)cc1	7.1µM*	i	-4	?	?
Cc1ccc(CNc2ccc([N+](=O)[O-])cc2C(N)=O)cc1	6%	i	7	17%	i
CCN(CC)C(=S)Sc1c(-c2ccccc2)c2cc(Cl)ccc2[nH]c1=O	?	?	-61*	-17%	?
